Source: PubChem (National Center for Advancing Translational Sciences (NCATS))
VACV Venus inh – vaccinia inhibition (Venus reporter). Vaccinia virus Venus reporter expression, fluorescence. Potency, µM (highest dose often 36.5 µM), actives largely listed as inhibitors. 0.46% of 330,000 active; calls by dose curve; tested in A549 cells; also: nearly all actives have a fitted effect of over 30% in size
VACV mCherry inh – inhibitors of vaccinia virus infection (mCherry reporter signal); 0.63% of 310,000 active; Potency, µM (highest dose often 36.5 µM), usual class: inhibitors; Vaccinia virus mCherry reporter infection, fluorescence; calls by dose curve; tested in A549 cells; also: nearly all actives have a fitted effect of over 35% in size
HCV inh – inhibitors of hepatitis C virus infection. Huh7.5.1 HCVcc-Cre infection, luciferase reporter, 44 h. Potency, µM (highest dose often 41.8 µM), hits mostly inhibitors. 3.4% of 340,000 active. AID 651820
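Antiviral activity was scored by luciferase reporter output from cells infected with HCVcc-Cre (~0.5 moi) in presence of compound, 44 h infection period, cells seeded 1,000/well 4 h prior.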
Pf growth 48h – P. falciparum growth inhibition at 48 hours (one generation); P. falciparum luciferase growth in erythrocytes, 48 h; Potency, µM (series often up to 28.7 µM), actives largely listed as inhibitors; 5.9% of 310,000 active; AID 504832
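Parasite viability was followed by luminescence of a genomically integrated firefly luciferase. Cultures held 0.1% parasitemia at 2% hematocrit (final), incubated under 5% CO2 at 37 C.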
Pf growth 96h – P. falciparum growth inhibition at 96 hours; P. falciparum luciferase reporter growth, 96 h; Potency, µM (highest dose often 28.7 µM), most hits filed as inhibitors; 6.9% of 320,000 active; AID 504834
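Infected RBCs, 2% Hct / 0.05% parasitemia final; luciferase-reporter P. falciparum; cpd 96 h, 37 C, 5% CO2; luciferase detection reagent; luminescence.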
NS1 function inh – blocks influenza NS1 protein function; AID 2326; Potency, µM (titrated, usually from 46.1 µM); 0.4% of 270,000 active; calls by dose curve; also: actives are rising curves; nearly all actives have a fitted effect of over 50% in size
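A cell-based growth assay was used: compounds that relieve NS1-induced slow growth of budding yeast raise OD600. Assay medium was yeast nitrogen base with ammonium sulphate and -URA supplement, pH 6.0, with 2% galactose.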
Large screens that a line does not name were inactive. Rows were chosen to be rich in hits. Some 11% of all compounds tested hit in one or more screens of this group. Unless noted, calls follow the shape of the dose curve; as a rule, active = well fitted inhibition curve with a large enough effect; inconclusive = small, poorly fitted or top-dose-only effect, or another doubt; inactive = no such curve, though single readings can be large or run the other way.

Cn1c(SCC(=O)NC2CCCC2)nc2cccnc21	none
COc1cc(C(C(=O)NCc2ccccc2)N(Cc2ccco2)C(=O)c2cnccn2)cc(OC)c1OC (stereo unspecified)	Pf growth 48h 9.3µM (no result: VACV Venus inh, VACV mCherry inh, NS1 function inh)
O=C(COc1ccc(Br)cc1CNC1CCCC1)Nc1ccccc1	HCV inh inconclusive, Pf growth 48h 13.1µM
COc1ccc(-n2c(SCc3cn4c(C)cccc4n3)nc3ccccc3c2=O)cc1OC	HCV inh inconclusive, Pf growth 96h inconclusive (no result: VACV Venus inh, VACV mCherry inh)
NC(=O)c1ccc(Sc2nnc(-c3cccs3)n2CC2CCCO2)c([N+](=O)[O-])c1 (stereo unspecified)	VACV Venus inh 11µM, VACV mCherry inh 7.9µM
COc1ccc(S(=O)(=O)N2CCC(C(=O)NCc3ccco3)CC2)cc1	Pf growth 48h 3.3µM, Pf growth 96h inconclusive
O=S(=O)(Oc1ccccc1)c1ccc(Cl)c(Cl)c1	VACV mCherry inh inconclusive (no result: Pf growth 48h, Pf growth 96h, NS1 function inh)
O=C(COc1ccc2ccccc2c1)Nc1ccc(S(=O)(=O)N2CCCCCC2)cc1	VACV Venus inh inconclusive, Pf growth 48h 11.7µM, Pf growth 96h inconclusive
COc1ccccc1NS(=O)(=O)c1ccc(NN=C2CCCC2)c([N+](=O)[O-])c1	HCV inh inconclusive, Pf growth 96h 12µM, NS1 function inh inconclusive
O=C(Cc1cccs1)NCCSc1c(-c2ccc(Cl)cc2)[nH]c2ccccc12	VACV Venus inh 13µM, VACV mCherry inh 11µM, HCV inh 13µM, Pf growth 48h inconclusive, Pf growth 96h inconclusive
CCCC1OC2CC3C4CCC5=CC(=O)C=CC5(C)C4C(O)CC3(C)C2(C(=O)O)O1 (stereo unspecified)	none (no result: VACV Venus inh, VACV mCherry inh)
Cc1nn(C(C)(C)C)c(OC(=O)C2CCCC2)c1S(=O)(=O)c1ccccc1	Pf growth 96h 10.4µM (no result: VACV mCherry inh)
COc1ccc(N2CCN(C(=O)CSc3ccc(C)cc3)CC2)cc1	Pf growth 96h inconclusive
CCN(Cc1ccc(Cl)s1)C(=O)c1cccc(OCc2c(C)noc2C)c1	HCV inh inconclusive (no result: Pf growth 48h, Pf growth 96h, NS1 function inh)
Cc1ccc2c3c1C(=O)C(=O)N3C(C)(C)CC2C (stereo unspecified)	none
Cc1occc1C(=O)NNC(=O)c1ccc(Br)o1	none (no result: NS1 function inh)
COc1ccc(CNC(=O)COC(=O)c2cccc(S(=O)(=O)N3CCOCC3)c2)cc1	Pf growth 96h inconclusive (no result: NS1 function inh)
NC1CCCCC1N=Cc1c(O)n(CCc2ccc(F)cc2)c(=O)[nH]c1=O (stereo unspecified)	HCV inh inconclusive, Pf growth 48h inconclusive, Pf growth 96h 4.65µM, NS1 function inh inconclusive (no result: VACV mCherry inh)
CC(=O)NC(Cc1ccc(N(CCCl)CCCl)cc1)C(=O)O (stereo unspecified)	Pf growth 96h inconclusive
Cc1cc(=O)oc2c(C)c(OCC(=O)N3CCN(C(=O)C4COc5ccccc5O4)CC3)ccc12 (stereo unspecified)	Pf growth 48h 10µM, Pf growth 96h 9.3µM (no result: VACV Venus inh, VACV mCherry inh)
Cc1cc(NS(=O)(=O)c2ccc(NC(=O)c3cc(-c4ccccc4Cl)nc4ccccc34)cc2)no1	Pf growth 96h inconclusive, NS1 function inh inconclusive
CCN(CC)S(=O)(=O)c1ccc(Oc2cccc(C(C)=O)c2)nc1	NS1 function inh inconclusive
Cc1c(N=C2N=C(NC(=O)NC(C)(C)C)c3ccccc32)c(=O)n(-c2ccccc2)n1C	Pf growth 48h 13µM, Pf growth 96h inconclusive (no result: VACV Venus inh, VACV mCherry inh, NS1 function inh)
CC(=O)Nc1ccc(S(=O)(=O)N2CCC(C(=O)NCc3ccco3)CC2)cc1	Pf growth 96h inconclusive
COc1ccc(C)cc1NC(=O)C1CCCN(S(=O)(=O)c2ccc3[nH]c(=O)ccc3c2)C1 (stereo unspecified)	Pf growth 48h inconclusive
COc1cc(NS(=O)(=O)c2cc(Br)cc3c2N(C(C)=O)C(C)C3)cc(OC)c1 (stereo unspecified)	none (no result: HCV inh, Pf growth 48h, Pf growth 96h, NS1 function inh)
O=C(Nc1cccc2c1[nH]c(=O)c1ccccc12)C(F)(F)F	none (no result: HCV inh, Pf growth 48h, Pf growth 96h, NS1 function inh)
CCCc1cc2c(=O)c(-c3ccccn3)coc2cc1OC	VACV Venus inh inconclusive
O=C(NC1CCCCC1)N(Cc1ccc(F)cc1)Cc1nc2ccccc2c(=O)[nH]1	VACV Venus inh inconclusive, Pf growth 48h 10µM
O=c1c2ccccc2nc(/C=C/c2ccccc2)n1-c1ccccc1O	Pf growth 48h 9.28µM, Pf growth 96h inconclusive
COc1cc(Br)cc(CN2CCN(C=O)CC2)c1O	Pf growth 96h inconclusive (no result: VACV Venus inh, VACV mCherry inh)
CC1=C(C(=O)N2CCCC(N3CCN(c4cccc(C(F)(F)F)c4)CC3)C2)OCCO1 (stereo unspecified)	Pf growth 96h 13µM
